About 83,000 compounds went through this panel and 20% of them were active in at least one assay; those are over-represented in the sample as a whole.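 Plates (96-well) were seeded with cells, treated with compound at one concentration, and incubated for 48 hours before percent growth was determined.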 A number with no mark means an inactive call. Active and inactive are the calls of the source. Rule for the calls: active = growth percent below 10; inactive = the rest.
Tested on: RPMI-8226 leukemia
Experiment: NCI-60 one-dose screen, 48 h (100 = growth as untreated, 0 = no growth, -100 = all killed)
Conditions: 10 µM unless noted

Structure (SMILES) | growth
O=c1ccn(-c2ncnc3nc[nH]c23)cc1 | 76.4%
CCN(CC)c1ccc(CNc2ccnc3ccccc23)cc1 | 25.2%
COc1ccc(CN2CCc3c(Sc4ccccc4)nc(N)nc3C2=O)c(OC)c1 | -6.07% (active)
COc1ccc(/C=C\c2cc(OC)c(OC)c(OC)c2)cc1OC(=O)c1cccc(Cn2cc(CCOC(=O)c3cccc(Cn4nnc5c4C(=O)c4ccccc4C5=O)c3)nn2)c1 | 12.4%
CCCCN(CCCC)C(=O)CC | 115%
O=C1Nc2ccc3c(c2/C1=C\c1cc2c(cc1Br)OCO2)OCO3 | 14.4%
O=C1/C(=C/c2ccccc2)CN(C(=O)CCN2CCC(=NO)CC2)C/C1=C\c1ccccc1 | -28.6% (active)
COc1ccc2c(c1)[nH]c(=O)c1c3cc(OC)ccc3cn21 | -63.2% (active)
COc1ccc(Nc2nc(N)nc3c2CCN(Cc2ccc(OC)cc2OC)C3=O)cc1 | 41.9%
Cn1ccc(=O)c(S(N)(=O)=O)c1 | 66.5%
Cc1cc(N/N=C/c2nc(-c3ccccc3)oc2C)c2cc(Br)ccc2n1 | 11.9%
Cc1nn(-c2ccc([N+](=O)[O-])cc2)c2ncnc(NCCc3ccccc3)c12 | 96.9%
CCN(CC)CCC(CNc1ccnc2cc(Cl)ccc12)c1ccc(Cl)cc1 (stereo not given) | -0.553% (active)
OC(c1cc2cc(Br)ccc2c2cc(Br)ccc12)C1CCCCN1 (stereo not given) | -38.9% (active)
C=C1CCC2C3(C)COC(c4c(OC)cccc4OC)OC3CCC2(C)C1C/C=C1/C(=O)OCC1O (stereo not given) | -53.5% (active)

Source: PubChem BioAssay (NCI)
